Assay outcomes (PubChem BioAssay)
Shown are actives, neighbours in structure and some others; about 3.4% of the full set was active somewhere.
TROY signal inh – blocks TROY-dependent signaling in reporter cells; inhibition, % at 10 µM; actives 0.98% (n = 360,000); Q293 LMP1-TROYcd NF-kB luciferase reporter, 4 h; AID 1347056;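 active means compounds whose plate-normalised and pattern-corrected inhibition of the luciferase reporter signal at the single screening dose is 50% or more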
HIF-2a inh – blocks HIF-2a reporter activity; 786-0 RCC cells HIF-2a reporter, luciferase luminescence, overnight; inhibition, % at 18.8 µM; actives 0.72% (n = 360,000); AID 624352;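 active means inhibition of the luminescence signal of 40% or more relative to plate controls, in a single-dose primary screen at 18.75 µM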
TWEAK Fn14 block – blocks TWEAK-Fn14 interaction in a reporter cell assay | TWEAK-stimulated Fn14 reporter cells, luciferase luminescence, 8 h | inhibition, % at 10 µM | actives 2% (n = 360,000) | AID 1159606; in the data active means inhibition above about 50%
Shn3 3UTR inh – inhibitors of Schnurri-3 3'UTR reporter in osteoblasts; Clone20 osteoblast Shn3 3'UTR firefly luciferase, 24 h; inhibition, % at 12.5 µM; actives 0.52% (n = 360,000); AID 588674;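 active means mean inhibition of at least 75% with every replicate also reaching 75%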
MITF TRPM1 inh – inhibitors of MITF-driven TRPM1 promoter in melanoma cells | SK-MEL-5 TRPM1 promoter luciferase, 24 h | inhibition, % at 12.5 µM | actives 0.83% (n = 330,000);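 active means mean inhibition across replicates of 60% or more, whatever share of single replicates reaches that level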
EBV LMP1 NFkB – inhibitors of Epstein-Barr LMP1-induced NF-kappaB reporter | LMP1-induced NF-kappaB luciferase reporter cells, luminescence | inhibition, % at 12.5 µM | actives 0.69% (n = 350,000); in the data active means inhibition above about 41%
A number is an active result; – = inactive; ? = inconclusive; · = not tested or not shown.

SMILES | TROY signal inh | HIF-2a inh | TWEAK Fn14 block | Shn3 3UTR inh | MITF TRPM1 inh | EBV LMP1 NFkB
O=C(NCc1ccccc1)NC1(C(=O)Nc2ccc3c(c2)OCCO3)CCCCC1 | – | – | – | – | 64.5 | –
COC(=O)c1ccc(-c2nc(CN3CCN(C(=O)c4ccco4)CC3)c(C)o2)cc1 | – | – | – | – | · | –
Cc1cc(C(=O)Nc2nc3c(s2)CCCC3)no1 | – | – | 60.5 | – | – | –
CC(=O)Nc1ccc(S(=O)(=O)c2ccnc3cc(Cl)ccc23)cc1 | – | – | 77 | – | · | –
CCOC(=O)N1CCN(C(=O)C2CCC(CNS(=O)(=O)c3ccc(Cl)cc3)CC2)CC1 (centres undefined) | · | – | 51 | – | – | –
CCCCNC(=O)C1(C)CCCCN1C(=O)c1cncc(Br)c1 (centres undefined) | – | – | – | – | · | ·
O=C(NCc1ccccc1Cl)c1ccc2nc([C@@H]3O[C@H](CO)[C@@H](O)[C@H]3O)[nH]c2c1 | – | – | – | – | · | ·
C[n+]1ccc(/C=C/c2ccccc2O)c2ccccc21 | – | – | – | – | – | –
CSc1nnc(NC(=O)c2nc(S(=O)(=O)Cc3ccccc3)ncc2Cl)s1 | – | – | 98 | 96 | 68 | –
Cc1cc(C(=O)COC(=O)c2nn(C)c(=O)c3ccccc23)c(C)n1C | – | – | – | – | – | –
COc1cccc(C(C[N+](=O)[O-])c2c(C)[nH]n(-c3ccccc3)c2=O)c1 (centres undefined) | – | – | – | – | – | –
Cc1ccc(OCC(=O)NNc2c3ccccc3nc3ccccc23)cc1 | – | – | 72.4 | – | – | –
CCC(=O)Nc1ccc2oc(-c3cccc(C)c3)nc2c1 | – | – | 74 | – | – | –
Cc1ccc(OCC(=O)Nc2ccc(S(=O)(=O)NC3=NCCCCC3)cc2)cc1 | – | – | – | – | · | –
CN1C(=O)N(C)c2cccc3cccc1c23 | – | – | – | – | – | –
COC(CNC(=O)c1ccc2c3c(onc13)-c1ccccc1C2=O)OC | – | – | – | · | 80 | –
Cc1ccc(C(=O)COC(=O)COc2ccccc2[N+](=O)[O-])s1 | – | – | – | – | · | –
CCCCCCCCCCn1c2c(c(=N)c3c1CCC3)CCC2 | 57 | 64 | 72 | – | 81 | ?
Cc1ccc(N2C(=O)c3ccccc3C2Nc2cccnc2)nc1 (centres undefined) | – | – | – | – | – | 81
O=[N+]([O-])c1ccc(S(=O)(=O)Nc2ccncc2)cc1 | – | – | – | – | – | –
O=C(O)c1ccccc1NC(c1ccccc1)c1ccc2cccnc2c1O (centres undefined) | – | – | – | – | – | –
O=C1C=CC(=Nc2ccc3c(c2)Cc2ccccc2-3)O1 | 64.9 | – | – | – | – | –
NC(=O)c1ncn([C@@H]2O[C@H](CNCc3ccccc3C#Cc3ccccc3)[C@@H](O)[C@H]2O)n1 | – | – | – | – | – | –
COCC(=O)N1CCC(Oc2ccc(C(=O)N3C[C@H]4CC[C@H]3C4)cc2)CC1 | – | – | – | – | – | 65
O=c1oc2ccc(Br)cc2cc1S(=O)(=O)c1ccc(F)cc1 | – | – | 91.0 | – | – | –
SMILES | TROY signal inh | HIF-2a inh | TWEAK Fn14 block | Shn3 3UTR inh | MITF TRPM1 inh | EBV LMP1 NFkB
Nc1ccc(-c2cnc(N)c(C(=O)c3cccnc3)n2)cn1 | – | – | 79 | – | – | 67
COc1ccc(-c2nc3ccccc3nc2-c2ccccc2)cc1 | – | – | – | – | – | –
O=C(C[C@@H]1C/C=C/CC[C@H](Cc2ccc(F)cc2)C(=O)OC[C@@H](Cc2ccccc2)NC1=O)N[C@H](CO)Cc1ccccc1 | – | – | – | – | 91 | –
CN1C(=O)N(C)c2ccc(C=O)c3cccc1c23 | – | – | – | – | – | 85.7
CC1(C(=O)Nc2cccc(C#N)c2)CCN1C(=O)Cc1ccc(-c2ccccc2)cc1 (centres undefined) | – | – | 57 | – | · | ·
CCCCNC(=O)c1cccc(S(=O)(=O)N2CC3(C)CC2CC(C)(C)C3)c1 (centres undefined) | – | – | – | – | – | –
CNS(=O)(=O)c1cccc(C(=O)OCC(=O)NC2CCCC(C)C2C)c1 (centres undefined) | – | – | – | – | – | –
Cc1cccc(NC(=O)Nc2ccc(Cl)c(Cl)c2)n1 | – | – | 58 | – | – | –
Cc1cccc(OCCNc2ccc([N+](=O)[O-])cn2)c1 | – | – | – | – | – | –
COCCn1c(SCC(=O)N2CCc3ccccc32)nc2c(c1=O)SC(C)C2 (centres undefined) | – | – | – | – | – | 88.5
Cc1cc(C(F)(F)F)nn1CC(=O)Nc1cccnc1 | · | – | 65.6 | – | – | –
COc1cc(N=Nc2cccc(S(N)(=O)=O)c2)c2ccccc2c1N | – | – | – | – | 74 | –
CC(=O)Nc1c(O)[nH]c2ccccc12 | – | – | – | – | – | –
c1ccc(CN=C(NCc2ccccc2)NCc2ccccc2)cc1 | – | – | – | 83 | – | –
CCOc1ccc(S(=O)(=O)n2cnc(C)c2)cc1 | – | – | – | – | – | –
C[n+]1c2n(c3ccccc31)N=C(c1ccc(Cl)cc1)CS2 | – | – | – | – | 61 | –
O=S(=O)(CCSc1ccccn1)c1nc2ccccc2s1 | – | – | 61.2 | – | – | –
Nc1cccc(-c2nc3ccc(N)cc3s2)c1 | – | – | 78 | – | – | –
COc1ccccc1Nc1nnc(SCC2CCCCO2)s1 (centres undefined) | – | – | 64.9 | – | – | –
CCNC(=O)C1(C)CCCCN1Cc1ccc(C#N)cc1 (centres undefined) | – | – | – | – | · | ·
Cc1ccc(C(=O)N/C(=C\c2ccc(-c3cc(Cl)ccc3Cl)o2)C(=O)NCc2cccnc2)cc1 | – | – | – | – | – | –
COc1ccccc1/C=C1\SC(=S)N(CCC(=O)NNC(=O)c2ccccc2O)C1=O | – | – | – | – | – | –
CCNC(=O)N(CC)C[C@H]1N[C@@](Cc2ccccc2)(C(=O)OC)[C@H]2C(=O)N(Cc3ccccc3)C(=O)[C@@H]12 | – | – | – | – | – | –
OCCN1CCN(C(=S)Nc2ccccc2)CC1 | – | – | – | – | – | –
CC1(C)CC(=O)C=C(c2ccc(-c3cnc4ccccc4c3)cc2)C1=O | 92 | – | 85 | – | · | –
CCCOC1CCCN(C(=O)c2cc(COc3c(F)cccc3F)on2)C1 (centres undefined) | – | – | – | – | – | –
